# Assay results published in PubChem BioAssay (NCI).
# Several values for one entry are separate records, joined by “and”; a condition that tells them apart may be missing. Identical values can stand only once. This is part of a sample that, as a whole, favours compounds with a hit. Of some 83,000 tested, about 20% had one in any assay.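 96-well plates, one dose, 48 hours. Percent growth reported; active if below 10.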 Unmarked numbers belong to inactive results. Activity calls are given as the source filed them.
# Test system: SW-620 colon
# Assay: NCI-60 one-dose screen, 48 h (100 = growth as untreated, 0 = no growth, -100 = all killed)
# Conditions: 0.005 µM
# Experimental: Growth inhibition of the SW-620 human tumor cell line is measured as a screen for anti-cancer activity. Cells are grown in 96 well plates and exposed to the test compound for 48 hours. Compounds are tested at a single concentration, which is 10^-5 M for most compounds. The reported endpoint is percent growth (GI% or GIPRCNT), where numbers from 0 - 100% represent growth inhibition, and numbers from -100% - 0 represent cell death. For example, a value of 40 represents 60% growth inhibition. A value of 0 means no net growth occurred over the course of the experiment. A value of -40 indicates 40% of cells at the beginning of the experiment died by the end of the experiment. A value of -100 means all cells are dead at the end of the experiment.
# NCI-60 Human Tumor Cell Lines Screen was performed using the standard one-dose NCI protocol, which is described in more detail at https://dtp.cancer.gov/discovery_development/nci-60/default.htm.
# Compounds with GIPRCNT values below 10 were considered active. Activity score was based on GIPRCNT using the following formula: […]
# Score is 0 for GIPRCNT values of 100 or above, 50 for GIPRCNT values of 0, and 100 for GIPRCNT values of -100.
row,SMILES,growth [%]
1,CN(C)CCNc1ncc(F)c(-c2cnc3cc(-c4cnn(C)c4)ccn23)n1,103

# Same assay, conditions: 10 µM unless noted
row,SMILES,growth
1,CCOC(=O)c1nnn(Cc2cc(=O)oc3c2ccc2ccccc23)c1C,107%
2,CCN1CCN(CC(=O)Nc2nc3ccc(NCc4ccc(C)cc4)cc3s2)CC1,44.2%
3,Clc1ccc(CNc2ccc3nc(CCC4CCCCC4)[nH]c3c2)cc1,26.2%
4,CC(C)(C)c1cc(NC(=O)Nc2ccc(-c3cn4c(n3)sc3cc(OCCN5CCOCC5)ccc34)cc2)no1,49.9% and 21.1%
5,Cc1ccc(NC(=O)c2sc3nc(C)c(C(=O)c4ccccc4)cc3c2N)cc1,90.8%
6,O=C1C=C(Nc2ccccc2)c2ncccc2C1=O,-70.6% (active)
7,Cc1ccc(-c2nc3nc(-c4ccc(Br)cc4)nc(N4CCCNCC4)c3o2)cc1,-72.4% (active)
8,O=C(Nc1ccc2ncsc2c1)c1csc(Nc2ccc3[nH]ncc3c2)n1,20.9%
9,O=C(NCc1ccc(Cn2c(=O)sn(-c3ccc(Cl)cc3)c2=O)cc1)OCc1ccc2c(Cl)cc(Cl)c(O)c2n1,49.3%
10,CN(C)CCN1C(=O)c2c(c3c4ccccc4n4c3c3c2c2ccccc2n3C2CC(O)C(O)C4(C)O2)C1=O (stereo not given),18.5%
11,O=C(/C=C/C12c3ccccc3C(c3ccccc31)C1C(=O)NC(=O)C12)c1ccncc1 (stereo not given),13.4%
12,Cc1cccc(Cc2cnc(NC(=O)CCCOc3ccc(Cl)cc3)s2)c1,25%
13,Cc1nc2sc(C(=O)Nc3cccc(Cl)c3C)c(N)c2cc1C(O)c1ccccc1 (stereo not given),24.1%
14,COc1c(NC=O)c2c(c([N+](=O)[O-])c1OC)C(=O)OC2,109% and 103%
15,CCN(C(=O)N1CCN(c2cc3c(cc2F)c(=O)c(C(=O)O)cn3C2CC2)CC1)c1nc(-c2ccccc2)cs1,23.3%
16,CCCCC(NC(=O)CN1C(=O)/C(=C/C(C)=C/c2ccccc2)SC1=S)C(=O)O (stereo not given),94.6%
17,Nc1ccc(S(=O)(=O)c2ccc(N)cc2)cc1,108% and 92.5%
18,COc1ccc(CN2CCc3c(Cl)nc(N)nc3C2=O)c(OC)c1,-46.8% [100 µM] (active)
19,C=C1C(=O)O[C@@H]2[C@H]3[C@H](COC(C)=O)[C@@H](OC(C)=O)C[C@H]3C(=C)[C@@H](O)C[C@@H]12,84.4%

row,SMILES,growth
1,COCCn1cc(-c2csc(-c3cn(C)c4ccc(F)cc34)n2)c2cccnc21,37.6%
2,Brc1ccc(/C=C(/C2=NCCN2)n2ccc3ccccc32)cc1,71.8%
3,CN1CCN(C(=O)OCc2nc3c(N4CCOCC4)nc(Cl)nc3n2C)CC1,-84.9% (active)
4,NS(=O)(=O)OCC1OC(n2cnc3cncnc32)C(O)C1O (stereo not given),5.5% [0.1 µM] (active) and 6.37% [0.1 µM] (active)
5,COc1ccc(Oc2nc(Nc3ccc(N4CCOCC4)cc3)ncc2NC(=O)c2cccc(C(F)(F)F)c2)cc1,87.1%
6,CCCCC#Cc1c(/C=C(\CCCC)SCC)n(C)c(=O)[nH]c1=O,106%
7,Nc1nc(Cl)nc2c1ncn2C1OC(CO)C(O)C1O (stereo not given),66.5% and 72.8%
8,O=C(/C=C/c1ccc([N+](=O)[O-])cc1)c1ccccc1,72.1%
9,CCOc1ccc(C(=O)Cc2ccccc2)cc1,108% and 110%
10,CC1(C)C(N)=Nc2cc(OCCCCN3Cc4ccccc4C3)c(OCC3CC3)cc21,92.8%
11,NCCOCCOc1ccccc1,102%
12,COc1cc(NC2CCCCC2O)c2nc(-c3ccc(Cl)cc3)ccc2c1 (stereo not given),78.9% and 86.7%
13,CCOc1nc(-c2ccccc2)cc2c(O)c(C(=O)N/N=C/c3ccc(N(C)C)cc3)[nH]c(=O)c12,97.8%
14,O=C(N=Nc1c(O)[nH]c2ccccc12)Nc1ccc(Br)cc1,91.6%
15,CON1CCC[C@]2(C)[C@H]3CC[C@@H]4[C@H]5[C@@H](O)C(C)(C)CC[C@]5(CO)CC[C@@]4(C)[C@]3(C)CC[C@H]2C1(C)C,98.4%
16,N=C(N)SCc1c2ccccc2c(CSC(=N)N)c2ccccc12,43.1%
17,Cc1ccc(NC(=O)c2ccc(CN3CCN(C)CC3)cc2)cc1Nc1nccc(-c2cccnc2)n1,110% and 88.6%
18,COc1ccc(-c2cc3cnc4ccccc4c3oc2=O)cc1,95.8%
19,O=C1C(c2c[nH]c3ccccc23)=C(c2coc3cc(Br)ccc23)C(=O)N1O,102%

# Same assay, conditions: 30 µM
row,SMILES,growth [%]
1,CN(C)CCNc1ncc(F)c(-c2cnc3cc(-c4cnn(C)c4)ccn23)n1,25.7
